In all, about 360,000 compounds went through this assay and about 17,000 (4.7%) were called active. Roughly 5% stayed inconclusive and do not appear here. The list comes from a sample in which actives are over-represented; it also holds similar structures and randomly drawn compounds. Values without a mark were called inactive. Cut-off read from the data, not from the text of the source: active = activity change below about -50%; inconclusive = mostly about -30% to -49%; inactive = weaker than that.
% is set by controls: 0 for no effect and ±100 for the full control effect.

The nature of this assay: qHTS for Inhibitors of Inflammasome Signaling: IL-1-beta AlphaLISA Primary Screen. The conditions noted are these: THP-1 LPS/ATP IL-1B secretion, 16 h; at 57.5 µM, active compounds read low. Put shortly: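 THP-1 cells pretreated 1 hr with compounds (up to 57.5 uM final), then stimulated with LPS (250 ng/mL final) plus ATP (1.25 mM final); secreted IL-1B measured by AlphaLISA after 16 hr, decreased signal indicating inhibition.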
For orientation: Quantitative high-throughput screening tests each substance at several concentrations.
`COc1ccc2c(c1)CCC/C2=N\OC(=O)c1ccccc1F`: the activity change is -13.5%. As to `CC(C)(C)C1C/C(=C/c2ccco2)C(=O)/C(=C/c2ccco2)C1` (stereo not given), the activity change was -67.3% (active). Consider `c1ccc(CNc2ncnc3[nH]ncc23)cc1`, for which the activity change was 31.4%. Take `CCN(CC)c1ccc(NC(=O)c2ccc(=O)[nH]c2)cc1S(=O)(=O)Nc1ccc(OC)cc1`: the activity change was -3.18%.

As to `Cc1cccc(CS(=O)(=O)c2ncc(Cl)c(C(=O)Nc3ccc(F)cc3)n2)c1`, the activity change is -93.5% (active). Regarding `COCc1ccc(C(=O)NC2CC(C)(C)Cc3c2cnn3-c2ccc(C)cc2)o1` (stereo not given), the activity change is -2.96%.

In the case of `CN(/N=C/c1ccccc1)C(=S)c1ccccc1`, the activity change was 1.93%. The value for `COc1ccc2nc(/N=C(\N)NC(=O)Nc3ccccc3)nc(C)c2c1` was -80.5% (active). The value for `O=C(Nc1cc2c3c(c1)CC(=O)N3CCC2)c1ccccc1F` was 4.9%; that for `COC(=O)c1ccccc1NS(=O)(=O)c1ccc2[nH]c(=O)[nH]c2c1` was -16.3%. Regarding `Cc1cccc(N(CC(=O)N2CCCC2)S(C)(=O)=O)c1C`, the activity change was 25%. Consider `COc1ccc(NC(=O)c2cccc(Cl)c2)c[n+]1[O-]`, for which the activity change is -0.66%.

Take `OCC1OC(n2cnc3c(N4CCCC4)ncnc32)C(O)C1O` (stereo not given): the activity change was 86.8%. With `Cc1cc(C(=O)N/N=C\C(Br)=C\c2ccccc2)c(C)o1`, the activity change was -99% (active). As to `CCCCC(=O)N1CC2(C)CN(C(=O)CCCC)CC(C)(C1)C2=O`, the activity change is 14%. The value for `CC1CCCCC1NC(=O)CO/N=C/c1ccc(OC(F)F)cc1` (stereo not given) was -0.145%; that for `COCC(=O)Nc1c(C(=O)N2CCCC2)oc2ccccc12` was -21%; that for `O=C(OCc1ccccc1)N1CCC2CC1c1cc(N3CCN(S(=O)(=O)c4cc(Cl)cc(Cl)c4)CC3)ccc12` (stereo not given) was 21.9%. Turning to `O=C(CSc1nnc(-c2ccncc2)n1-c1ccc(Cl)cc1)Nc1ccc(C(=O)O)cc1`, the activity change was 8.71%. Take `O=C(N/N=C/c1ccc(Cl)cc1)c1nc2ccc([N+](=O)[O-])cc2c(=O)[nH]1`: the activity change is 7.76%. Regarding `C=C1C(=O)OC2C1CCC(C)=CCCC1(C)OC21` (stereo not given), the activity change is -113% (active). In the case of `Cc1ccn(-c2cccc(-n3ccc(C)n3)n2)n1`, the activity change is 25.2%. In the case of `O=C1N(c2ccc(Cl)cc2)C(c2ccc(Cl)cc2)N2CCCN12` (stereo not given), the activity change was -5.15%. With `CCOC(=O)C1C(=O)NC(N2CCN(c3ccccc3)CC2)=NC1c1ccco1` (stereo not given), the activity change is -8.04%.

As for `O=C(NCc1cccnc1)c1ccc2nc([C@@H]3O[C@H](CO)[C@H](O)[C@H](O)[C@H]3O)[nH]c2c1`, the activity change is 2.47%.

In the case of `CC(=O)c1c(C)[nH]c(C(=O)COC(=O)c2cccc(S(=O)(=O)N(C)c3ccccc3)c2)c1C`, the activity change is -12.5%. Regarding `NC(c1csc(NC(=O)Nc2cccc(C(F)(F)F)c2)n1)C1CCCCC1` (stereo not given), the activity change was -111% (active). As to `COc1ccccc1-c1cc2nc(NCc3cccc(Cl)c3)ccn2n1`, the activity change is -19.9%. `O=C(CC1NCCc2ccccc21)Nc1cccc(Cl)c1` (stereo not given): the activity change was -29.8%. The value for `O=S(=O)(Cc1cc(Cl)nc(-c2cccnc2)n1)c1ccccc1` was -98.6% (active). Take `Cc1ccc(C)c(OCCC(=O)OCC(=O)NC(=O)NCc2ccccc2)c1`: the activity change is -87.8% (active). With `CC(Nc1nc(N2CCOCC2)nc2ccccc12)c1ccccc1` (stereo not given), the activity change was 0%. On to `Cc1cc(C)n(CC(=O)Nc2ccc([N+](=O)[O-])cc2)n1`, for which the activity change is 15.4%. Consider `Cc1ccc(C)c(NC(CC(=O)c2ccccc2)C(=O)OCC(=O)c2cccs2)c1` (stereo not given), for which the activity change was 7.47%. Take `COCCNc1nc(Nc2ccccc2Cl)c2sc(-c3ccccc3)cc2n1`: the activity change was -12.6%.

In the case of `c1cnc(N2CCN(c3ccc4ccccc4n3)CC2)nc1`, the activity change was -50.1% (active). Regarding `COc1ccc(CCNC(=O)CN(c2ccccc2)S(=O)(=O)c2ccccc2)cc1`, the activity change was 15.3%. For the compound `CCc1nnc(NC(=O)C2CCN(C(=O)c3ccccc3C)CC2)s1`, the activity change was -4.49%. For `CCNC(=O)c1cc2c(c(-c3cccc(-c4cncnc4)c3)n1)[C@H](CCO)N(C(C)=O)C2`, the activity change was 42.5%.

`CN(c1ccc(OCC(=O)NC2=NCCS2)cc1)S(=O)(=O)c1ccc(F)cc1`: the activity change was 12%. With `CC1C(=O)Nc2ccccc2N1C(=O)c1c(F)cccc1F` (stereo not given), the activity change is -9.24%.

`CCCNC(=O)c1cc(C2CCCCN2C(=O)OC)on1` (stereo not given): the activity change was 0%. As to `O=C(COC(=O)c1ccccc1)c1ccc2c(c1)OCCO2`, the activity change is -8.63%. In the case of `Nc1cccc2c1C(=O)N(Cc1nnc(-c3ccccc3Br)o1)C2=O`, the activity change was -5.13%.

In the case of `CCCCCCN1C[C@@H](O)[C@H](n2cc(COC(=O)c3ccccc3)nn2)C[C@@H]1c1ccc(Cl)cc1`, the activity change was 6.67%. Consider `COc1ccc(CCNc2nc3ccc(C)cc3n3cnnc23)cc1OC`, for which the activity change is 13.3%.

With `COc1ccc(Cl)cc1C=CC=NNC(=O)c1ccncc1`, the activity change is -5.27%. Regarding `CC(=O)Nc1ccc(CN2CCC(Oc3ccc(C(=O)N4CCCC4)cc3)CC2)cc1`, the activity change was 20.8%. `Cc1cccc(CN2CCN(C3CN(Cc4cn(Cc5cc(C)cc(C)c5)nn4)S(=O)(=O)C3)CC2)c1` (stereo not given): the activity change was -18.8%. The value for `COCCn1cnnc1SCC(=O)Nc1cccc(S(=O)(=O)N2CCCCC2)c1` was 5.3%.

As to `Cc1ccc(-c2csc(C(C#N)=C(O)CN3CCN(C(=O)c4ccco4)CC3)n2)cc1`, the activity change was -7.72%. For the compound `O=C(c1cc(-c2ccc(Cl)s2)nc2ccccc12)N1CCOCC1`, the activity change is -70.8% (active). The value for `CC(CC(=O)O)C(=O)c1ccc(Cl)c([N+](=O)[O-])c1` (stereo not given) was -17.6%; that for `COc1ccc(NS(=O)(=O)c2cc(C(=O)Nc3ccccc3C(=O)O)ccc2C)cc1` was 11.7%; that for `COC(C/C=C/C(=O)[C@@H](C)OCc1ccccc1)OC` was -95.4% (active). For `COC(=O)CN1C(C)=Nc2ccc(Br)cc2C1c1ccccc1` (stereo not given), the activity change was -27.1%. `COc1ccc(OC)c(NC(=O)C2CCCN2S(=O)(=O)c2ccc3c(c2)CC(C)N3C(C)=O)c1` (stereo not given): the activity change is 11.5%. Turning to `CCn1nc(C)c(/C=N/NC(=O)Cc2ccc(Cl)cc2)c1C`, the activity change is 14.8%. In the case of `COc1ccc(S(=O)(=O)NC(C)C)cc1C(=O)NC1CCCCC1`, the activity change was 2.99%. Consider `CC1CCN(CC(O)COc2ccc(C(=O)c3ccccc3)cc2)CC1` (stereo not given), for which the activity change is -22.3%.
